This note sets out measurements from PubChem BioAssay AID1527 (The Scripps Research Institute Molecular Screening Center, 2009).

By inhibition is commonly meant the relative decrease from the control value, in per cent.

SMILES strings stand for the structures. Screen size: about 290,000 compounds; about 2,600 (0.9%) were called active. The sample holds actives, similar compounds and a random draw of the others, so the mix is not that of the screen. Unmarked numbers belong to inactive results.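 Rule for the calls: active = inhibition above the mean of all tested compounds plus 3 SD, cutoff set per screening run (cut at about 7.5% in these data); inactive = the rest.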

The experiment relates to VIM-2 metallo-beta-lactamase (Pseudomonas aeruginosa). Kind of experiment: VIM-2 metallo-beta-lactamase inhibitors, primary screen, biochemical, epi-absorbance readout, Pseudomonas aeruginosa enzyme (AID 1527).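 Note: red hydrolysis product quenches plate fluorescence so inhibitors raise well fluorescence; 0% = enzyme with DMSO and 100% = DMSO without enzyme.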 The conditions noted are these: purified VIM-2, nitrocefin hydrolysis, epi-absorbance fluorescence; at 5.6 µM; active compounds read high.
Regarding `CN1C(=O)/C(=C\c2cc(Br)cs2)c2ccccc21`, the inhibition was 0.8%. Consider `Cc1ccc(SCC(=O)c2cc(C)c(OC(=S)N(C)C)c(C)c2)cc1`, for which the inhibition was -4.92%. For `COc1ccc(OCCn2ccnc2C)cc1`, the inhibition was 0.01%. With `Cc1cc2nc3c(=O)n(Cc4ccccc4)c(=O)[nH]c3nc2cc1N`, the inhibition was 13.2% (active). Under `Cc1cccc(OCC(=O)NCC(=O)N/N=C/c2ccc(N(C)C)cc2)c1` stands 0.77%; under `COC(=O)N/N=C/c1ccc(-c2ccc(Cl)c(Cl)c2)o1`, -1.8%. With `CCn1cc(CN2CCC(C(=O)Nc3cccc(-c4cccc(Cl)c4)c3)CC2)c(C)n1` the figure was -1.75%; with `Cc1ccc(C)c(CN2CCC(CNC(=O)Nc3ccc(C)c(F)c3)CC2)c1`, -1.95%. Consider `CC1CCCCC1NC(=O)/C(C#N)=C/C=C/c1ccccc1[N+](=O)[O-]` (centres undefined), for which the inhibition was -2.25%. Under `O=C1/C(=C/c2cccs2)CCC1C1CCCC1` (centres undefined) stands -3.15%; under `Cn1c(C(=O)NCCc2ccsc2)cc2c(=O)n(C)c3ccccc3c21`, 4.63%. Under `CCOC(=O)CSc1nc2ccc(C)cc2[nH]1` stands 0.26%. With `Cc1cccc(CS(=O)(=O)c2ncc(Cl)c(C(=O)Nc3ccc(F)cc3)n2)c1`, the inhibition is -3.25%. In the case of `CC(=O)c1cccc(NC(=O)COc2ccc(S(=O)(=O)N3CCOCC3)cc2)c1`, the inhibition is -2.94%.

As to `CC(C)n1c(=O)[nH]c2cc(C(=O)Nc3ccccc3)ccc21`, the inhibition is -0.68%. With `Cc1nn(C)cc1N1C(=O)c2cccc3c(N)ccc(c23)C1=O` the figure was 21.7% (active); with `Cc1ccc(NC(=O)c2cccnc2C(=O)Nc2ccc(C)cc2)cc1`, -0.75%.

For `COCCNc1cc(NCCOC)c([N+](=O)[O-])cc1[N+](=O)[O-]`, the inhibition is -3.48%. As to `Cn1c(=O)cc(OCCCC(=O)N2CCN(Cc3ccc4c(c3)OCO4)CC2)c2ccccc21`, the inhibition is 9.27% (active). Regarding `Oc1ccc(-c2cccc(-c3ccc(O)cc3)c2)cc1`, the inhibition is -2.2%. Take `C=CCn1c(-c2sc(-c3ccccc3)nc2C)n[nH]c1=S`: the inhibition was -5.93%. With `Clc1ccc2nc(-c3ccccc3)nc(C(Cl)Cl)c2c1` the figure was -4.99%; with `CCOc1cc(/C=C2\SC(N3CCCCC3)=NC2=O)ccc1O`, 14.9% (active).

Turning to `CCCCc1cc(=O)oc2c(C)c(OCC(=O)N3CCC(C(N)=O)CC3)ccc12`, the inhibition was -1.28%.

For `CN(C)c1ccc(CNC2C3CC4CC(C3)CC2C4)cc1` (centres undefined), the inhibition was -1.88%. With `CC(C)c1ccc2oc(=O)cc(CN3CCN(Cc4ccccc4)CC3)c2c1` the figure was -0.17%; with `COc1ccc(C(=O)Nc2nc(-c3ccc(S(=O)(=O)N4CCOCC4)cc3)cs2)cc1`, -4.64%; with `CN(C)CCNc1ccc(-c2n[nH]c(=O)c3ccccc23)cc1[N+](=O)[O-]`, 78.8% (active). In the case of `CC(=O)c1ccc(-c2ccc(Cn3c(C)nc4cc(N)c(C)nc43)cc2)cc1`, the inhibition is 21.7% (active).

Regarding `O=C(NCCc1cccc(F)c1)C1CCCN(c2nc3ccccc3s2)C1` (centres undefined), the inhibition is 0.44%.

As for `Cc1cc(OCC(=O)NC2CCN(C)CC2)ccc1[N+](=O)[O-]`, the inhibition is 9.4% (active).

For `COc1cccc(CN(C)CC2CCCN(CCc3ccc(Cl)cc3)C2)c1OC` (centres undefined), the inhibition was -0.31%. With `COc1ccc(/C=N/N(C)C2=NS(=O)(=O)c3ccccc32)cc1OC` the figure was 18.5% (active); with `COc1ccc(C)cc1S(=O)(=O)N(CC(=O)Nc1cccc([N+](=O)[O-])c1)c1ccc(C)cc1`, -0.96%; with `Cc1ccc2cc(/C=N/Nc3ccc(C(=O)O)cc3)c(Cl)nc2c1`, 1.26%. Under `Cc1nn(-c2ccccc2)c(C)c1NC(=O)COc1ccc(Cl)cc1Cl` stands -1.49%. As for `Cc1cccc(NC(=S)NC(=O)c2ccc(Br)o2)c1`, the inhibition was -1.38%.

As for `CC(Nc1nc(N2CCN(CCO)CC2)nc2ccccc12)c1ccccc1` (centres undefined), the inhibition was -0.41%. As for `O=C1Nc2ccccc2/C1=C/c1ccnc2ccccc12`, the inhibition is 8.11% (active). Under `Cc1ccccc1NC(=O)C1CCN(C(=O)NC2CCCCC2)CC1` stands -1.56%; under `CC(C)Oc1ccc(CN2CCC(n3nccc3NC(=O)c3cccnc3)CC2)cc1`, -0.44%; under `C=CCn1c(-c2ccccc2OCC)n[nH]c1=S`, 25.3% (active). Turning to `Cc1cc(C)c2c(n1)nn1c(-n3ccnc3)cc(C)nc21`, the inhibition is 5.51%. Under `COc1ccc(C(=O)NCCNc2ccc([N+](=O)[O-])cn2)cc1` stands 0.89%.

For `O=C(NCC(=O)N1CCN(c2ccccc2F)CC1)c1cccs1`, the inhibition was -3.61%.

Consider `CN1CCC(OC(=O)COc2ccc(Cl)cc2Cl)CC1`, for which the inhibition is 4.57%. Under `OC(CN1C2=NCCCN2c2ccccc21)c1ccc(Br)cc1` (centres undefined) stands -1.66%.

In the case of `CS(=O)(=O)Nc1ccccc1N=C(c1ccccc1)c1ccccc1`, the inhibition is -0.7%. On to `O=c1[nH]c(-c2ccccc2)c(-c2ccccc2)[nH]1`, for which the inhibition is 13.9% (active). For `Cc1cccc(-c2nc(Nc3ccc(O)cc3)c3ccccc3n2)c1`, the inhibition was -0.38%. Under `COC(=O)c1ccccc1NC(=S)NC(=O)c1ccccc1F` stands -1.44%; under `c1ccc(-c2nccc(-c3ccc(-n4cnc5ccccc54)cc3)n2)nc1`, 59.9% (active); under `Cc1ccc(N/N=C2\COC(C)(C)CC2=O)cc1`, -2.64%. Regarding `CCC1CCCCN1CCCNC(=O)C1CCC(Cn2c(=O)[nH]c3ccccc3c2=O)CC1` (centres undefined), the inhibition was -4.77%.

`Cc1ccc(-n2c(-c3ccc(Cl)cc3)n[nH]c2=S)cc1`: the inhibition is -3.52%. Under `COc1ccc(C2=NS(=O)(=O)N(C)C(C(=O)N(C)Cc3ccccc3)=C2)cc1` stands -0.5%; under `O=C(NCC(=O)N1CCN(c2ncc(C(F)(F)F)cc2Cl)CC1)c1ccc(Br)o1`, 0.82%; under `Cc1ccn2c(c1)nc(=O)c1cc(S(=O)(=O)N3CCC(C)CC3)ccc12`, 3.01%. Under `Cc1occc(=O)c1OCc1ccc(F)cc1` stands -1.42%.
